In the emibetuzumab library of Makowski et al. (2022):
The list shows a part of the results. How many sequences the whole screen found active is unknown.

B1: VH:VL chains; a variant is named by its letters at X, in order (parent)
chain 1: QVQLVQSGAEVKKPGASVKVSCKASGYTFTDYXMHWVRQAPGQGLEWMGXVNPNXXXTTYNQKFEGRVTMTTDTSTSTAYMELRSLRSDDTAVYYCARXNXLDXWGQGTTVTVSS
chain 2: DIQMTQSPSSLSASVGDRVTITCSVSSSVSSIYLHWYQQKPGKAPKLLIYSTSNLASGVPSRFSGSGSGTDFTLTISSLQPEDFATYYCQVYSGYPLTFGGGTKVEIK

Variants of: B1
Experiment: yeast display scFab, FACS + sequencing
Conditions: with MET
Procedure, shortened: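 A heavy-chain CDR mutant scFab library on yeast was enriched magnetically with HGFR-Fc-coated Protein A beads for two rounds and then by FACS after labelling with 1 nM HGFR-Fc and anti-Myc in PBSB with 1% milk for 3 h at room temperature, gating the top 50% antigen-positive cells. Antigen binding was judged positive if a sequence turned up in both antigen-positive deep-sequencing samples and negative if it turned up only in the input.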

Variant | antigen binding call
VEKEGDGS | no binding
YAAKNDGA | no binding
YEGGADVV | no binding
YRRGGSGY | binds
YRRGGAGY | binds
VAGTGDLY | no binding
VTTRASGD | no binding
VTTRAAVS | no binding
VRERSSVD | no binding
VRTRAAVD | binds
VRTRASVD | binds
VRAGADVD | no binding
YTAGSDGV | no binding
VKGRGYGA | binds
VKGEGYGA | no binding
YKGRGYGA | binds
VAGAGYGA | no binding
VRKKGYVY | no binding
VRRGDDVY | no binding
VRAKGAGY | binds

Variant | antigen binding call
VKAKDAGY | no binding
VRRGDVGV | no binding
VRRGDAGY | binds
VEGGGSSV | no binding
DREEGDWA | no binding
DRGGDAVA | no binding
VRGGDAVY chain 1 G44D | no binding
VAGGDAAA | no binding
VRGGDAVA | binds
VRGGDAVS | binds
VRGRDDSA | no binding
VRGKAAVS | no binding
VEGGGAAS | no binding
VRGGDDGS | no binding
VAGGDAVA | no binding
VRGRDAVS | binds
VRGGDAAS | binds
DTGTGDWV | no binding
SEEEGDAV | no binding
VKGAGDLA | no binding

Variant | antigen binding call
VGGTDFVA | binds
VRRTDFVA | no binding
VGGTSDVA | no binding
VGGGADGA | no binding
VKRRSVGA | no binding
VRRRSSLA | binds
VKRRSSLA | binds
VKRATVLA | no binding
YRRESSGY | binds
YRRESSGV | binds
YRREGSGV | binds
DGERDYSD | no binding
YRERGAWV | binds
DREEGSWV | no binding
VEEEGSWV | no binding
FRERGSWV | binds
YRERGSWV | binds
VRERGDWV | no binding
VRERGSWV | binds
